Source: PubChem BioAssay (National Center for Advancing Translational Sciences (NCATS))
Sampled rows, rich in hits. Any-hit rate of the full collection: about 7.3%.
ELG1 genotoxic – inducers of genotoxicity in HEK293T ELG1-luciferase cells. 1.3% of 330,000 active. Potency, µM (titrated, usually from 46 µM), for the others: at the top dose activity change, positive = activation, usual class: activators. HEK293T ELG1-luciferase reporter, luminescence, 16 h; further: % of control where 0% means no effect; nearly all actives have a fitted effect of over 60% in size
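ELG1-luciferase HEK293T cells, 2,000/well; compound pinned in; 16 hr, 37 °C, 5% CO2; ONE-Glo, 30 min RT; luminescence on CCD imager.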
FLuc counter – counter-screen for miR-21 project: firefly luciferase inhibitors or activators | purified FLuc, Km substrates, luminescence inhibition | Potency, µM (titrated, usually from 57.5 µM), inactives show top-dose activity change, negative = inhibition, most hits filed as inhibitors | 6.9% of 360,000 active;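 further: plate controls were vehicle for no effect and reference inhibitor for full effect; nearly all actives have a fitted effect of over 55% in size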
Target sequence (P08659 whole entry, looked up): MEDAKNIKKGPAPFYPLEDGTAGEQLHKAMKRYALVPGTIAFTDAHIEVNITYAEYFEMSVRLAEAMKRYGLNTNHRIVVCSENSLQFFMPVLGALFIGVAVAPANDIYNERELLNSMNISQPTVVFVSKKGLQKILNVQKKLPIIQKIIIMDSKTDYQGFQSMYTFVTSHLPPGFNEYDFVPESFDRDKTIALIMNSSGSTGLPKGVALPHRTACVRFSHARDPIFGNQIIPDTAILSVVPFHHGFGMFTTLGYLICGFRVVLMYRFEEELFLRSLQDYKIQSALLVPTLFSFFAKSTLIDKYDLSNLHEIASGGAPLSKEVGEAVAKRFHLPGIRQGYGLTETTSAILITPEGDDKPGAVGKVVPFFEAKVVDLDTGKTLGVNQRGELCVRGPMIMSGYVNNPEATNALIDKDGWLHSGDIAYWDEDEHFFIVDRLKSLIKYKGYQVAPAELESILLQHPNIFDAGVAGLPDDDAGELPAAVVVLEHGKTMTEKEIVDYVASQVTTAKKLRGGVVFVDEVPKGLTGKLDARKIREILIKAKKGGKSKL
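Biochemical qHTS of compounds, final roughly 60 µM downward over six points, against 10 nM purified firefly luciferase using Km concentrations of substrates (10 uM D-luciferin, 10 uM ATP) in Tris acetate pH 7.5 buffer; luminescence output.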
Rab9 prom act – activates the Rab9 promoter; Huh7 Rab9 promoter-luciferase reporter, luminescence, 24 h; 2.8% of 320,000 active; Potency, µM (highest dose often 9.22 µM), for inactives: at the top dose activation, negative = inhibition, hits mostly activators; further: % of control where 0% means no effect; nearly all actives have a fitted effect of over 60% in size
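Steps: seed 1500 Huh7 Rab9-luc cells per well, rest 2 h at 37 °C; add compound in DMSO; incubate 24 h; add luciferase reagent, 10 min ambient; read luminescence.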
uPA surface inh – inhibitors of cell surface uPA generation. cell surface uPA generation assay, qHTS. Potency, µM (titrated, usually from 38.3 µM), for inactives: at the highest dose activity change, negative = inhibition, most hits filed as inhibitors. 0.31% of 330,000 active. AID 540303; active means well fitted inhibition curve with a large enough effect; inconclusive means small, poorly fitted or top-dose-only effect; inactive means no such curve, though single readings can be large or run the other way; tested in mouse RAW 264.7 cells; further: on the % scale 0 is the no-effect control and ±100 the full control effect; nearly all actives have a fitted effect of over 55% in size
NPC1 promoter act – activators of NPC1 promoter; Huh7 NPC1 promoter luciferase reporter, 24 h; Potency, µM (series often up to 9.22 µM), for the others: at the top dose activation, hits mostly activators; 2.4% of 320,000 active; AID 485313; further: % of control where 0% means no effect; nearly all actives have a fitted effect of over 60% in size
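Huh7 reporter cells (NPC1 promoter driving luciferase) are dosed with compound for 24 h at 37 °C, 5% CO2; luciferase detection reagent is then added and luminescence measured after 10 min at ambient temperature.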
SMN2 splice up – enhancers of SMN2 splice variant expression | HEK293 SMN2-luciferase splicing reporter, luminescence, 30-36 h | Potency, µM (top dose mostly 46.1 µM), for the others: at the top dose activity change, positive = activation, most hits filed as activators | 2.8% of 210,000 active; further: % of control where 0% means no effect; nearly all actives have a fitted effect of over 55% in size
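HEK293 cells carry an SMN2 minigene-luciferase reporter in which exon 7 inclusion puts luciferase in frame. Cells were seeded at 2000 cells/well, attached for 10-12 hours, then exposed to compounds for 30-36 hours at 37C before ONE-Glo luminescence.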
* hit, by the source's call; ? = inconclusive; · = no result given; [ ] = dose if it differs, or a comment. Unless noted, the call rests on the fitted dose curve; in most records, active means well fitted curve in the direction sought with a large enough effect; inconclusive means small, poorly fitted or top-dose-only effect, or another doubt; inactive means no such curve, though single readings can be large; an effect the other way counts as inactive or inconclusive. Potency means the concentration at half of the fitted maximal effect.

SMILES | ELG1 genotoxic | FLuc counter | Rab9 prom act | uPA surface inh | NPC1 promoter act | SMN2 splice up
O=C(Nc1ccc2c(c1)S(=O)(=O)N=C1CCCCCN12)c1ccccc1Cl | -7% | -9% | 5% | 0% | -7% | 7%
O=C(Nc1nccs1)c1ccc(-c2ccccc2[N+](=O)[O-])o1 | ? | 4.3µM* | 2µM* | -5% | 2.8µM* | ·
CN(C)/C=C1\C(=O)N(c2ccc([N+](=O)[O-])cc2)N=C1c1ccccc1 | 9.2µM* | ? | 5.6µM* | 1% | ? | ?
COc1cc(/C=C2/C(=O)NN(c3ccc(F)cc3)C2=O)cc(Cl)c1O | 0% | 21µM* | 0% | 6% | -1% | ·
CCCCOC(=O)c1cc2c(cn1)[nH]c1ccccc12 | · | · | · | · | · | 18µM*
O=C(N/N=C/c1ccco1)c1cc2ccccc2o1 | 12% | 17µM* | 19% | ? | 15% | ·
Cn1c(SCc2ccc(F)cc2Cl)nc2ccccc2c1=O | -5% | -11% | -16% | -3% | -14% | ·
Cc1nc(N2CCOCC2)c2c(C(=O)N3CCN(c4cccc(C)c4C)CC3)c(C)oc2n1 | · | 0% | · | · | · | ·
Cc1ccc(NC(=O)CNC(=O)c2cccs2)nc1 | 2% | 5% | 2% | 4% | -5% | ·
Cc1ccc(SCC(=O)Nc2nccs2)cc1 | ? | ? | ? | 5% | ? | 10%
Cc1[nH]cnc1C(=O)N/N=C/c1c(Cl)cccc1Cl | 24% | 15µM* | ? | -9% | ? | ·
Cc1ccc(-c2cn(-c3cccc(Cl)c3)c(S(=O)(=O)CC(=O)Nc3ccccc3F)n2)cc1 | · | ? | · | · | · | 13µM*
O=C(NC1CCCCCC1)c1ccc(OCC2CCCO2)cc1 (stereo not given) | ? | 12µM* | 2µM* | -8% | ? | 13µM*
CNC(=O)c1c(Br)cnn1-c1ccc(C)cc1 | ? | 7.6µM* | 3.2µM* | 2% | 2.8µM* | ·
COc1ccccc1CNC(=O)CCCn1c(=O)c2ccccc2n(CC(=O)Nc2c(C)cc(C)cc2C)c1=O | · | 1% | · | · | · | 17%
CN(Cc1ccccc1)S(=O)(=O)c1nnc(NC(=O)c2ccccc2Cl)s1 | · | -2% | · | · | · | ·
CC1(C)[C@@H]2CC[C@@](C)(C2)[C@H]1OC(=O)c1ccccc1C(=O)O | · | · | · | · | · | 3%[9.22 µM]
COc1ccc(-c2noc(Cc3ccccc3OC)n2)cc1 | ? | ? | 22% | 3% | 24% | -12%
CC1(C)SC2C(NC(=O)Cc3ccccc3)C(=O)N2C1C(=O)O (stereo not given) | · | · | · | · | · | 10%
COc1ccc(C(=O)Nc2nnc(S(=O)(=O)N3CCN(c4ccc(F)cc4)CC3)s2)cc1 | · | 0% | · | · | · | ·
CCCC1CC(C(=O)N[C@H](C(C)O)C2OC(SC)[C@@H](O)C(O)C2O)N(C)C1 (stereo not given in full) | · | · | · | · | · | 2%
COc1ccccc1-n1cc(C(=O)NCC(=O)N2CCN(c3ccccn3)CC2)c2ccccc2c1=O | 12% | 3.4µM* | 17% | ? | 16% | ·
CCc1ccc(-n2nc(CO)c(C(=O)NCCCc3ccccc3)n2)cc1 | · | -18% | · | · | · | 6%
CNc1nc(N)c(C(=O)Nc2cc(C)on2)s1 | 13% | ? | ? | -4% | ? | 14µM*
COc1cccc(N2CCN(C(=O)C3CCN(S(=O)(=O)c4cccc5nonc45)CC3)CC2)c1 | · | -1% | · | · | · | ·
SMILES | ELG1 genotoxic | FLuc counter | Rab9 prom act | uPA surface inh | NPC1 promoter act | SMN2 splice up
O=C(N/N=C\c1ccccn1)c1ccccc1O | ? | 12µM* | 13% | 2% | 0% | 18%
COc1ccccc1Nc1nc(-c2sc(N)nc2C)cs1 | 1% | ? | 3% | 15% | 0% | ·
C[C@H]1[C@H](C)CC[C@]2(C(=O)O)CC[C@]3(C)C(=CC[C@H]4[C@]3(C)C[C@@H](O)C3[C@](C)(CO)[C@H](O)[C@@H](O)C[C@]34C)[C@H]12 (stereo not given in full) | · | · | · | · | · | -7%[9.22 µM]
COc1ccc(C(=O)N/N=C(/C)c2cccc(NC(=O)C(F)(F)F)c2)cc1 | ? | 11µM* | ? | -2% | 3.5µM* | 10µM*
Cc1cccc(N2CCN(C(=O)Cn3nc(C)c4sc5ccccc5c4c3=O)CC2)c1C | · | 3% | · | · | · | ·
COc1cccc(/C=C/C(=O)OCC(=O)Nc2cccc(S(=O)(=O)N(C)C)c2)c1 | 22% | 11µM* | -7% | -9% | 0% | -21%
O=C(CNc1ccccc1F)N/N=C/C1CC=CCC1 (stereo not given) | 2% | -11% | -3% | 2% | -2% | 1%
c1ccc(Nc2nc(N3CCCC3)nc(N3CCCC3)n2)cc1 | -9% | 1% | -4% | · | -1% | -20%
O=C(NCCC1=CCCCC1)c1cnsn1 | 16µM* | ? | ? | 3% | 27% | 26%
Cc1ccc(-c2cc(N)n(Cc3ccc(Cl)cc3)n2)cc1 | -4% | ? | -16% | 9% | -14% | -47%
CC(C)OC(=O)CSc1nnc(-c2ccc(Cl)cc2Cl)o1 | -3% | 11µM* | -1% | -10% | 6% | 18%
CC(C)NC(=O)c1cc2ccccc2o1 | -2% | -8% | 0% | 3% | -2% | 1%
Cc1csc(Nc2ccc(Cl)cc2)n1 | ? | 12µM* | ? | 1% | ? | ?
Nc1nc(COc2ccc3ccccc3c2)cs1 | · | 12µM* | · | -18% | · | 30%
Cc1ccccc1-c1nc(-c2ccc(NC(=O)c3cccs3)cc2)no1 | 2% | 13µM* | 4µM* | -6% | ? | -8%
Cc1ccc(NC(=S)NC2CCCC2)cc1C | 6% | ? | ? | -3% | 10% | ?
Nc1nonc1-c1nc2ccccc2n1CC(=O)Nc1cccc(Cl)c1Cl | · | -2% | · | · | · | 3%
COc1ccc2cc3cc(C(=O)NC4CC4)sc3nc2c1 | ? | 0.67µM* | 0.32µM* | ? | 0.45µM* | ·
Cc1ccc(Nc2nc(-c3cccnc3)cs2)cc1C | 2.3µM* | 0.85µM* | ? | ? | ? | ·
CC(C)CC(=O)NNC(=O)C(C)C | 1% | 2% | -2% | -12% | 2% | 6%
CCOc1cccc(/C=N/NC(=S)Nc2ccccc2[N+](=O)[O-])c1O | 0.37µM* | ? | 1% | 6.3µM* | 5% | -81%
COc1cccc(C(=O)Nc2cc(NC(=O)c3cccs3)ccc2C)c1 | -14% | 12µM* | 2% | -17% | 4% | ·
O=C(NCc1ccccc1)c1ccc2c(c1)N(Cc1ccccc1F)C(=O)c1ccccc1S2=O (stereo not given) | · | -2% | · | · | · | 10%
Cc1cccc(NC(=O)CN2C(=O)S/C(=C\c3ccc(-c4cccc(C(=O)O)c4C)o3)C2=O)c1 | 0% | 19µM* | 6% | 7% | -2% | 28%
CCN(CC)CCCNC(=O)CSc1nc2nc(C)c(Cc3ccccc3C)c(C)n2n1 | · | -1% | · | · | · | 7%
